# Vif-A3F inh = Vif-A3F binding inhibition; HeLa A3F-eYFP + Vif (tagged APOBEC3F with the HIV-1 protein that degrades it), YFP fluorescence increase; Potency, µM (doses to about 46.1 µM), without a hit: at the highest dose activity, negative = active; actives 0.2% (n = 390,000); AID 602313; further: % of control where 0% means no effect; nearly all actives have a fitted effect of over 65% in size
#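 HeLa cells stably expressing Vif plus C-terminally eYFP-tagged A3F were seeded, incubated overnight at 37 deg C, dosed with compound, incubated overnight again at 37 deg C. Yellow fluorescence (Ex 488/Em 500-530) reported blocked Vif-mediated A3F-eYFP degradation.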
# Vif-A3G inh = Vif-A3G binding inhibition; Potency, µM (titrated, usually from 46.1 µM), for the others: at the top dose activity, negative = active, most hits filed as inhibitors; Q9HC16; AID 602310; HeLa A3G-eYFP + Vif (tagged APOBEC3G with the HIV-1 protein that degrades it), YFP fluorescence, overnight; actives 0.076% (n = 410,000); further: on the % scale 0 is the no-effect control and ±100 the full control effect; nearly all actives have a fitted effect of over 60% in size
#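 HeLa cells stably expressing Vif and C-terminally eYFP-tagged A3G, seeded overnight at 37 deg C, then exposed to compound by pintool overnight at 37 deg C. Rise in yellow fluorescence (Ex 488/Em 500-530, Acumen) marks blocked Vif-driven A3G degradation.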
# TrxR1 inh = inhibitors of rat thioredoxin reductase 1; O89049; AID 588453; recombinant rTrxR1, NADPH fluorescence consumption, selenite substrate; actives 1% (n = 390,000); Potency, µM (titrated, usually from 114 µM), for inactives: at the top dose activity change, negative = inhibition, usual class: inhibitors; further: on the % scale 0 is the no-effect control and ±100 the full control effect; nearly all actives have a fitted effect of over 65% in size
#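 Rat TrxR1 (90 nM in the dispensed reagent) was pre-reduced with 400 uM NADPH for 5 min at room temperature, then incubated with compound for 15 min. After 400 uM selenite was added, NADPH fluorescence (Ex 340/Em 450 nm) was followed for 8 min.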
# VDR inhibitor = vitamin D3 receptor (human) inhibition | actives 0.93% (n = 400,000) | P11473 | Potency, µM, for the others: max response, negative = inhibition, usual class: inhibitors | AID 504847 | VDR-SRC2-3 peptide fluorescence polarization, 2 h; further: on the % scale 0 is the no-effect control and ±100 the full control effect
# Target sequence (P11473 whole entry, looked up): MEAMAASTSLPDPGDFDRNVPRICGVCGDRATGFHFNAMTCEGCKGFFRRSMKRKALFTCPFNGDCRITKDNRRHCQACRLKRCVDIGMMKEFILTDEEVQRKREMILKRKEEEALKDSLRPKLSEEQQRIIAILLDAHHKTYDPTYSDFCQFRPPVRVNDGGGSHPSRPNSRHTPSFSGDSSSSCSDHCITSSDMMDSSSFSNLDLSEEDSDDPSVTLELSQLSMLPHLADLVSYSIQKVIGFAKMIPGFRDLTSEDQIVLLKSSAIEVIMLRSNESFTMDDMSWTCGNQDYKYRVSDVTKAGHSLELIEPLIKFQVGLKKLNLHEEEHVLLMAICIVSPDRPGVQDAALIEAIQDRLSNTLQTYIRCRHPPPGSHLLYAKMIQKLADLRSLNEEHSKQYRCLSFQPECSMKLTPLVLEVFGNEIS
#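 Reagent solutions, kept cold and dark, are dispensed first; compounds are then pinned in at 23 nl, plates briefly spun, and incubated 2 h at ambient temperature. Inhibition of VDR–SRC2-3 peptide binding is read by fluorescence polarization.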
# TrxR1 substrate = substrates of rat thioredoxin reductase 1; O89049; purified TrxR1 substrate turnover, NADPH consumption readout; Potency, µM (top dose mostly 114 µM), without a hit: top-dose activity change, negative = substrate turnover; actives 0.01% (n = 390,000); AID 588456; further: on the % scale 0 is the no-effect control and ±100 the full control effect; nearly all actives have a fitted effect of over 50% in size
#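 Rat TrxR1, dispensed at 90 nM, was prereduced with 400 uM NADPH (final) for 5 min at ~22 deg C, then incubated with compound 15 min before 400 uM selenite. A first-read NADPH fluorescence drop versus no-compound background flagged substrates.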
# Starred values were filed as active, the others as inactive; u = inconclusive; x = no result shown; ! = not confirmed by another sample; [ ] = another dose, or the depositor's remark. Most compounds without a hit are left out; they make up all but 1.8% or so of the library. The call rests on the fitted dose curve; in most records, active means well fitted curve in the direction sought with a large enough effect; inconclusive means small, poorly fitted or top-dose-only effect, or another doubt; inactive means no such curve, though single readings can be large; an effect the other way counts as inactive or inconclusive. Potency means the concentration at half of the fitted maximal effect.
SMILES,Vif-A3F inh,Vif-A3G inh,TrxR1 inh,VDR inhibitor,TrxR1 substrate
O=C(Cn1c(=O)c(CNc2ccccc2)cc2cc3c(cc21)OCCO3)Nc1ccccc1Cl,u,-23%,-37%,-1%,12%
C[C@H](NC(c1cccc2nc(O)c(O)nc12)P(=O)(O)O)c1ccc(Br)cc1 (some centres undefined),x,x,x,18%,x
N#Cc1c(-c2ccccc2)cc(-c2ccccc2)nc1SCC(O)CS(=O)(=O)Cc1ccc(Cl)cc1 (centres undefined),1%,-2%,14%,28µM*,7%
CCc1ccc(C(C)NC(=O)c2cc(C)oc2C)cc1 (centres undefined),-5%,-4%,20µM*,-17%,-3%
CCCCC1=CC2=C(c3ccco3)C(=O)C(C)(OC(=O)c3ccc(OC)cc3)C(=O)C2=CN1CC(C)C (centres undefined),u,-4%,45µM*,u,4%
CC(C)COc1ccc(C(=O)CCN2CCCCC2)cc1,-2%,-20%,1.4µM*,u,-10%
CNc1ccc(/C=C/c2ccccc2)cc1,x,u,-9%,x,9%
CCOc1ccc(-c2cc(C(F)(F)F)c(C#N)c(SCC(=O)Nc3ccccc3)n2)cc1,u,13µM*,32%,-3%,11%
COc1ccc(/C=C2\C=Cc3ccccc32)cc1OC,x,-2%,-18%,x,-6%
Cc1nn(-c2ccc(Cl)cc2)c2[nH]c(=O)c(CNCc3ccc4c(c3)OCO4)cc12,5%,-7%,22µM*,9%,-2%
COc1cccc(C(=O)N(Cc2ccco2)c2ccccn2)c1,0%,-1%,0%,6%,-1%
C(=Nc1ccc2ccccc2n1)c1cccnc1,x,0%,6%[0.0914 µM],x,12%
Cn1cnc([N+](=O)[O-])c1Sc1ncccc1N,-1%,2%,35µM*,3%,-3%
c1ccc(CNc2ncncc2-c2ccoc2)cc1,x,x,x,50µM*,x
O=C(CCCn1c(=O)c2cccn2c2ccccc21)Nc1cccc(Cl)c1,x,x,2%,8%,-3%
CC1=C(C(=O)O)N2C(=O)[C@@H](NC(=O)[C@@H](N)c3ccccc3)[C@@H]2SC1,x,x,x,1%,x
CC(=O)Nc1ccc(C=NNc2ccc(S(=O)(=O)Nc3ccccc3C(=O)O)cc2[N+](=O)[O-])cc1,0%,9%,-25%,u,-19%
O=C(CN1C(=O)CC(c2ccc(F)cc2)=Nc2ccccc21)NCc1ccccc1Cl,u,-28%,12%[57.1 µM],5%,-8%[57.1 µM]
N#CC(C#N)=C1C=C2C=C(N3CCOCC3)CCC2CC1 (centres undefined),11µM*,10%,-13%[57.1 µM],71µM*,-2%[57.1 µM]
O=C1C(Cl)=C(Nc2ccccc2)C(=O)c2ccccc21,1%,-11%,0.63µM*,3%,-10%
NC(=O)SCC(=O)Nc1ccccc1C(=O)O,-2%,-1%,50%,79µM*,0%
O=C(CCCN1C(=O)S/C(=C/C=C/c2ccccc2)C1=O)Nc1ccc(C(=O)O)cc1,3%,-1%,79µM*,32µM*,-5%
CCCOc1ccc(CSc2nnc(CCC)n2N)cc1,-5%,1%,15%[57.1 µM],-1%,5%[57.1 µM]
Oc1ccc(NCc2ccccc2OCc2ccc(Cl)cc2)cc1,-4%,u,79µM*,u,-18%
O=C(O)/C=C/C(=O)Nc1ccccc1-c1ccccc1NC(=O)/C=C/C(=O)O,17%,3%,u,-9%,8%[57.1 µM]
SMILES,Vif-A3F inh,Vif-A3G inh,TrxR1 inh,VDR inhibitor,TrxR1 substrate
O=C1[C@H](Cc2ccccc2)NC/C=C\C[C@H](c2ccc(Cl)cc2)N1Cc1ccc(Cl)cc1,x,-13%,-14%,x,-11%
Cc1ccc(N(Cc2cc(=O)[nH]c3ccccc23)C(=O)CCl)c(C)c1,2%,-7%,79µM*,-17%,5%
CCOC(=O)c1sc(=S)n(C)c1NC(=O)c1ccccc1,-3%,-2%,-22%,79µM*,-14%
O=C(CC(Nc1ccc(F)cc1)C(=O)OCC(=O)c1cccs1)c1ccccc1 (centres undefined),4%,0%,25µM*,-17%,-1%
Cc1nc([N+](=O)[O-])c(Br)n1Cc1ccc(Cl)c(Cl)c1,-6%,u,10µM*,u,-4%
CCc1ccc(C2C(C#N)=C(N)SC(N)=C2C#N)cc1,u,u,u,u,-9%
Cc1ccccc1NC(=O)COC(=O)c1ccccc1OCC(=O)Nc1ccc(Br)cc1,x,-1%,3%,x,-3%
Cc1cccc(NC2=NC(C)(C)N=C(N)N2)c1C,-1%,1%,-4%,25µM*,2%
O=C(NCc1ccco1)c1cc2c(s1)CSC2,-2%,0%,7.9µM*,u,13%
CCCN(CCC)CCCNC(=O)C1CCN(c2nc3ccc(CC)cc3s2)CC1,0%,-19%,6%,6%,9%[2.29 µM]
CC1(C)CC(=O)C(CS(=O)(=O)c2ccccc2)=C(O)C1,-3%,-12%,50µM*,u,5%
Cc1cccc(CSc2ncc(Cl)c(C(=O)Nc3nnc(C)s3)n2)c1,u,-4%,-10%,-12%,-10%
CSc1nn(Cc2ccc(F)cc2)c(N)c1S(=O)(=O)c1ccc(Cl)cc1,-5%,-2%,23%[57.1 µM],3%,2%[57.1 µM]
COc1ccc(C(=O)/C(=C\c2ccco2)N2C=CC=CC2=C(C#N)C#N)cc1,u,-37%,8.9µM*,40µM*,3%
CC1(C)Cc2c(sc(NC(=O)Cc3ccccc3)c2C#N)CO1,8%,-4%,14%[57.1 µM],8%,2%[57.1 µM]
CC1=Nc2ccc(C)cc2/C1=C/c1c(N)n2oc(C)cc2nc1=O,11µM*,u,17%,16%,5%
CC1(C)Cc2ccccc2C2CC(O)C(=O)N21 (centres undefined),25µM*,u,-16%,-6%,8%
COc1cccc(C(=O)Nc2sc3c(c2C(=O)O)CCCC3)c1,8%,-1%,-4%,-15%,7%[57.1 µM]
c1nc(SSc2ncnc3nc[nH]c23)c2[nH]cnc2n1,-24%,-19%,-63%[57.1 µM],25µM*,-5%[57.1 µM]
COc1ccc(-c2nc(CS(=O)CC(=O)NCc3ccc(C)cc3)c(C)o2)cc1OC (centres undefined),1%,1%,50µM*,-8%,9%
Cn1cc(C(=O)N/N=C/c2ccc([N+](=O)[O-])cc2)c2ccccc21,-10%,0%,25%[57.1 µM],1%,-4%
CCN(CC)/[N+]([O-])=N/OCOC(=O)c1ccccc1OC(C)=O,x,0%,14%,x,3%
N#CCCCS(=O)(=O)c1nc2ccccc2s1,x,x,x,-1%,x
CCOC(=O)c1cc(C)n(CC2CCC(C(=O)Nc3ccc(Cl)cc3)CC2)c1C (centres undefined),2%,7%,24%,11%,-4%
CCOc1ccc(/C=C/c2ccc3ccccc3n2)cc1OCC,x,u,-15%,x,-8%
O=C(C[n+]1ccccc1Br)c1ccc(F)cc1,x,6%,-21%,x,-2%[0.0914 µM]
Cc1cc(NS(=O)(=O)c2ccc(NC(=O)/C=C/c3ccco3)cc2)nc(C)n1,-31%,1%,13µM*,7%,-10%
